# Measurements reported in paper PMC4336329 (PLoS ONE, 2015).
# Hit rate of the full screen: of about 310,000 compounds, about 14,000 (4.5%) showed an effect of 50% or more. Effects have a minus sign here. The list comes from a sample in which strong results are over-represented; it also holds similar structures and randomly drawn compounds.
# Target: human ether-à-go-go-related gene (hERG) potassium channel (human, UniProt Q12809)
# Test: primary screen, population patch clamp on CHO cells stably expressing hERG; higher = less effect of the substance
# 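Also: peak tail current of the secondary pulse compared with the same well before compound.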
# human ether-à-go-go-related gene (hERG) potassium channel, sequence (Q12809 whole entry, looked up): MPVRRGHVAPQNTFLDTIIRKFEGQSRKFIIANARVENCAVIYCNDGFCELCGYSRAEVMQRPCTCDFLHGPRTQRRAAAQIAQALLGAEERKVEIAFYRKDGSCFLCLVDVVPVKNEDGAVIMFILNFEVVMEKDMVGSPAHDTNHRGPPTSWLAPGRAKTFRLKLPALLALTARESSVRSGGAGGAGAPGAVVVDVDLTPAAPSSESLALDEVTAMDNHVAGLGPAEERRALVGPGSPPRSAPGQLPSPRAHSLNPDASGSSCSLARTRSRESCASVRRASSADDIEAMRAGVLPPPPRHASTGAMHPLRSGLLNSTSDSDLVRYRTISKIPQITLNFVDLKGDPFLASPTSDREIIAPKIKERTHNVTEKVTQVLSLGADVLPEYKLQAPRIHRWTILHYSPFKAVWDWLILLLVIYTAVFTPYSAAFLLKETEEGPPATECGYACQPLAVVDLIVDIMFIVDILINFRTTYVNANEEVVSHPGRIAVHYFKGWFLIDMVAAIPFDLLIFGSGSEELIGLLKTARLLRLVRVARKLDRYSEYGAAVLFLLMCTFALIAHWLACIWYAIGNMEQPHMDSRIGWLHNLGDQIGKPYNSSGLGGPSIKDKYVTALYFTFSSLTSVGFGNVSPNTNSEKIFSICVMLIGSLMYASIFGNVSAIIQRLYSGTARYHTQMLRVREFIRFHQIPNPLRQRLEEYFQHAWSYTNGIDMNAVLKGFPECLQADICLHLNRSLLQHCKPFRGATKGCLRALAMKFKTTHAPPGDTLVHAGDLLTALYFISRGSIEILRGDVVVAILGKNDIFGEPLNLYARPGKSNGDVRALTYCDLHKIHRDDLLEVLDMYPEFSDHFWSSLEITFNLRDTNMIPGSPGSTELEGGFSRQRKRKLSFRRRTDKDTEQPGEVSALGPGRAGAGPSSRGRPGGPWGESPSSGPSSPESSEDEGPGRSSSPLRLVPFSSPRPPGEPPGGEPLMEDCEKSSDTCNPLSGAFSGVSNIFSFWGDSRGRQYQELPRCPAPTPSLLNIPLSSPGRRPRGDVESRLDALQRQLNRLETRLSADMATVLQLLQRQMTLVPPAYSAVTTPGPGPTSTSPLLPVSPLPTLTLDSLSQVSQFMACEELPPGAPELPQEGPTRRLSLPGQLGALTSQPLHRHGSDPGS
row,SMILES,"hERG current change (%, negative = inhibition) at 10uM [%]"
1,CCOC(=O)c1cc(-c2ccc(OC)cc2)nn1-c1ccc(C(=O)O)cc1,16.3
2,CC(C)(C)NC(=O)CSC(=Nc1cccc(F)c1)NC#N,8.94
3,COc1ccc(N2CCN(CCCNC(=O)C(=O)c3c[nH]c4ccccc34)CC2)cc1,-69.7
4,Cc1ccc(CN2CCC(n3nccc3NC(=O)C3CCOC3)CC2)cc1C (stereo not drawn),-20.5
5,Oc1ccc(CN2CCc3ccccc3C2)c2cccnc12,-48.8
6,CCS(=O)(=O)NC(C)C(c1cccs1)N1CCN(c2ccc(F)cc2)CC1 (stereo not drawn),-8.13
7,O=C(c1cc([N+](=O)[O-])ccc1N1CCOCC1)N1CCN(S(=O)(=O)c2ccc(F)cc2)CC1,-32.5
8,O=c1cc(CSc2ccccc2)nc(-c2ccccc2)[nH]1,6.19
9,CCn1cnc2c(oc3ccccc32)c1=O,18.3
10,Cc1ccc(-n2c(O)c(C=N)c(=O)n(-c3ccc(C)cc3)c2=O)cc1,-8.85
11,Cc1oc2c(O)c(O)ccc2c(=O)c1-c1ccc(Cl)cc1,-11.3
12,Cc1ccc(N2CCN(CCc3nc4cc(NS(C)(=O)=O)ccc4n3C)CC2)cc1,-59.8
13,CCOc1ccc(-n2c(SCC)nc3c(c2=O)SCC3)cc1,15
14,O=C(C[n+]1cc2ccccc2c2ccccc21)c1ccccc1.[Br-],-73.8
15,C=CCn1c(=O)c(C(=O)NCCN(CC)CC)c(O)c2ccccc21.Cl,-19.2
16,O=C(c1ccc2ccccc2c1)N1CCN(S(=O)(=O)/C=C/c2ccccc2)CC1,-31.9
17,Cc1ccc(-n2nc3c(=O)n(C(C)C(=O)NCCCc4ccccc4)nc(C)c3c2C)cc1 (stereo not drawn),-55.2
18,CC1CCCCC1NC1CCN(C)CC1 (stereo not drawn),23.9
19,COc1ccc(N2CCN(S(=O)(=O)CCNC(=O)C3CCCCC3)CC2)cc1,5.98
20,O=C(O)c1ccc2c(=O)n3c(nc2c1)/C(=C/c1ccccc1Br)CC3,4.66
21,O=C(Nc1cccc(-c2ccc(N3CCOCC3)nn2)c1)c1ccccc1,-30.8
22,CN(C)S(=O)(=O)c1ccc(N2CCCC2)c(C(=O)N2CCN(S(=O)(=O)c3cccc(F)c3)CC2)c1,-10.7
23,O=[N+]([O-])c1cccn2cc(-c3ccc(Br)cc3)nc12,-2.94
24,Cc1cccc(C)c1NC(=O)N1C2CCC1CC(O)(c1cccnc1)C2 (stereo not drawn),20.2
25,CN1CCN(c2ccc(S(=O)(=O)N3CCOCC3)cc2NC(=O)CC(C)(C)C)CC1,8.55
26,COc1ccc(OCC(=O)N2CCN(CC3CC4C=CC3C4)CC2)cc1 (stereo not drawn),-26.6
27,Cc1ccc(C)c(N(C(=O)CCC(=O)Nc2cc(C)on2)C(C(=O)NC2CCCC2)c2ccco2)c1 (stereo not drawn),10.2

row,SMILES,"hERG current change (%, negative = inhibition) at 10uM [%]"
1,CN(C)S(=O)(=O)c1ccc(N2CCCC2)c(C(=O)Nc2ccccc2F)c1,-14.7
2,COc1ccc(/C=C/C2=NC(=C\N(C)C)/C(=O)O2)cc1,-37.6
3,CCOc1cc(N2CCOCC2)c(OCC)cc1NC(=O)CCS(=O)(=O)c1ccc(Cl)cc1,-35.5
4,Cn1cc(C(=O)c2ccccc2)cc1-c1nc2ccccc2n1C,-41.9
5,O=C(NC(Nc1nc2ccc([N+](=O)[O-])cc2s1)(C(F)(F)F)C(F)(F)F)c1ccccc1,-6.48
6,O=C(COc1ccc(Br)cc1CNC1CCCCC1)NCCc1ccccc1,-77
7,COc1ccc(C(=O)C2CCCN(Cc3cccn3-c3nccs3)C2)cc1F (stereo not drawn),-83.5
8,CCOC(=O)c1ccc(NC(=S)NC(=O)COc2ccccc2)cc1,11
9,O=C(NC1CCS(=O)(=O)C1)/C(=C\c1ccco1)NC(=O)c1ccccc1 (stereo not drawn),1.36
10,CSc1ccccc1NC(=O)CN(C)C(=O)Cc1c[nH]c2ccccc12,-0.585
11,COc1ccc(N2CC(C(=O)N/N=C/c3cc([N+](=O)[O-])ccc3O)CC2=O)cc1 (stereo not drawn),-8.45
12,CN(C)CCN(C(=O)CCS(=O)(=O)c1ccccc1)c1nc2cc3c(cc2s1)OCO3.Cl,7.43
13,CC#CC[N+](C)(C)CCCCCCCC.[Br-],-40.1
14,CN(C)S(=O)(=O)c1ccc(NC(=O)COc2ncnc3sccc23)cc1,15.7
15,CCc1ccc(NC(=S)NCc2ccccc2)cc1,3.91
16,CCOC(=O)CNC(=S)N(CCCN1CCCCCC1)Cc1cccs1,-65.8
17,CCC1CCc2sc(C(=O)NCC(c3ccc(OC)cc3)N3CCOCC3)cc2C1 (stereo not drawn),-5.82
18,Cl.Nc1ccc(N2CCN(CCCCN3C(=O)C4CCCN4C3=O)CC2)cc1.O (stereo not drawn),-9.33
19,CCOc1ccccc1CNC(=O)C(C)n1nc(C)c2c(C)n(-c3ccccc3)nc2c1=O (stereo not drawn),-65.4
20,COCCNC(=O)CSc1nc2ccc(N3CCOCC3)cc2c(=O)n1CCc1ccccc1,-55.1
21,Brc1c(CSc2nc3ccccc3s2)nc2ncccn12,-69.7
22,OC(CNC1CCCCC1)c1ccccc1 (stereo not drawn),12.1
23,O=S(=O)(c1ccc(Oc2ccccc2)cc1)N1CCOCC1,0.463
24,O=C(CN1CCN(CCC(=O)Nc2ccccc2F)CC1)Nc1ccc(Cl)cc1,-76.8
25,Cc1nc(Nc2ccc(C(=O)O)cc2)sc1-c1ccccc1,-76.5
26,COC(=O)CN(c1nc(C)cc(OC)n1)S(=O)(=O)c1ccc(C)cc1,-8.25
27,NC(=O)c1ccc(NC(=O)CSc2nnc(-c3ccccn3)n2N)cc1,17.1
